High-throughput results: PubChem, National Center for Advancing Translational Sciences (NCATS)
HCMV inh: blocks human cytomegalovirus replication; HFF cells, HCMV-luciferase reporter, 72 h; hits give low values; activity change, negative = inhibition, % at 57.5 µM; 410,000 tested, 4.5% active; in the data active means activity change below about -60%; inconclusive means no clear call, values can overlap the other calls; inactive means above about -39%
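Screen run at 2 compound doses on HFFs infected with reporter HCMV, MOI 1 PFU/cell. Luciferase activity from cell lysates at 72 h post infection gave inhibition relative to buffer-only and Salinomycin wells.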
HCV inh: inhibitors of hepatitis C virus infection | Huh7.5.1 HCVcc-Cre infection, luciferase reporter, 44 h | Potency, µM (top dose mostly 41.8 µM), usual class: inhibitors | 340,000 tested, 3.4% active
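Compounds are dispensed onto cells plated 4 h earlier at 1,000 per well, with HCVcc-Cre virus (about 0.5 moi) added next. Following 44 h of culture, luminescent signal is measured for 15 sec after 15 min with substrate at room temperature.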
Pf growth 48h: P. falciparum growth inhibition at 48 hours (one generation); 310,000 tested, 5.9% active; P. falciparum luciferase growth in erythrocytes, 48 h; Potency, µM (titrated, usually from 28.7 µM), actives largely listed as inhibitors
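In quantitative HTS format, infected erythrocytes bearing luciferase-reporter parasites were treated for a single generation at 37 C. Luminescence after adding detection reagent served as the growth measure.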
Pf growth 96h: P. falciparum growth inhibition at 96 hour, primary screen for plastid delayed-death inhibitors; P. falciparum luciferase reporter growth, 96 h; Potency, µM (doses to about 28.7 µM), most hits filed as inhibitors; 320,000 tested, 6.9% active; AID 504834
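Parasite growth measured via integrated firefly luciferase reporter in P. falciparum. Infected erythrocytes at 2% hematocrit, 0.05% parasitemia final were treated 96 hours at 37 C under 5% CO2, and luminescence was read.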
Hits are given with their value; . = inactive; ? = inconclusive; / = no result shown; + = active, no number; ! = a repeat was not active; [ ] = another dose, or the depositor's remark. Most compounds without a hit are left out; they make up all but 13% or so of the library. Unless noted, the call rests on the fitted dose curve; in most records, active means well fitted inhibition curve with a large enough effect; inconclusive means small, poorly fitted or top-dose-only effect, or another doubt; inactive means no such curve, though single readings can be large or run the other way.

SMILES	HCMV inh	HCV inh	Pf growth 48h	Pf growth 96h
COCCCN1C(=O)c2ccc(C(=O)Nc3ccccc3OC)cc2C1=O	.	.	.	4.65µM
CN(C)CCCOc1ccc(C(C)(C)c2ccccc2)cc1	.	11.2µM	/	.
O=C1/C(=C/c2cccnc2)CCc2c1[nH]c1ccccc21	-76	.	.	?
COc1ccccc1-c1cc2c(Nc3ccc4c(c3)OCCO4)nccc2n1C	-70	/	/	/
Cc1ccccc1C(=O)Nc1sc(C)c(C)c1C(=O)c1ccccc1	.	?	?	?
CC(=O)N1CCCc2cc(S(=O)(=O)N3CCCC(C(=O)N4CCN(c5ccccc5)CC4)C3)ccc21 (centres undefined)	+!	11µM	?	.
COC(=O)C(NC(=O)CCc1c(C)nc2ncnn2c1C)C(C)C (centres undefined)	.	.	.	13µM
O=C(c1ccccc1)N1N=C(c2ccccc2)CC1c1ccccc1O (centres undefined)	-62	.	?	.[5.75 µM]
CCOc1ccc(C(NC(=O)CC)c2c(O)ccc3ccccc23)cc1 (centres undefined)	.	.	13µM	?
COc1ccc(CN(CC(O)COCc2ccccc2)S(=O)(=O)c2ccccc2Br)cc1OC (centres undefined)	.	11µM	/	/
COC(=O)c1cc2oc3ccccc3c2n1Cc1cccc(C)c1	.	/	/	/
O=C(c1ccc(S(=O)(=O)N2CCCC2)cc1)N1CCC(CN2C(=O)c3cccc4cccc(c34)C2=O)CC1	?	.	12µM	1.3µM
CCc1ccccc1NS(=O)(=O)c1ccc(NC(=O)N2CCCC2)cc1	.	/	/	/
CCc1ccc(-n2nc(C)c3c2NC(=O)CSC3c2ccc(C(=O)OC)cc2)cc1 (centres undefined)	.	/	/	/
Cc1cccc(-n2cnc3c(sc4nc(N5CCOCC5)c5c(c43)CCCC5)c2=O)c1	?	18µM	2.1µM	?
C[C@@H](NC(=O)[C@@H]1CCCN1C(=O)[C@@H]1CCCN1)c1ccccc1	.	/	/	/
COc1ccccc1C(=O)NCCC(=O)N1CC(C)OC(C)C1 (centres undefined)	.	.	/	/
O=S(=O)(NCC1CN(S(=O)(=O)c2c(F)cccc2F)C1)c1ccc2c(c1)OCCO2	-62	/	.	.
CCOc1ccc(CCNC(=O)c2nc(-c3cccc(F)c3)n3c2CCCCC3)cc1OCC	.	/	/	/
CC(C)c1cc(C(=O)NCc2ccc(F)cc2)no1	.	/	/	/
O=C(NCCOCCn1c(=O)oc2ccccc21)Nc1ccc(F)cc1F	.	/	/	/
O=[N+]([O-])c1ccc(N/N=C/c2ccc(O)c(O)c2O)c(S(=O)(=O)N2CCOCC2)c1	.	?	?	.
CCOc1ccc(N2C(=O)Nc3ccc(Br)cc3C2(O)C(=O)NCCCN(C)C)cc1 (centres undefined)	?	.	.	?
Cc1onc(-c2ccccc2Cl)c1C(=O)Oc1ccccc1F	.	/	/	/
CC(C)(C)OC(=O)NCc1ccc(CNC(=O)c2[nH]cnc2C(=O)NC2CCN(C(=O)OC(C)(C)C)CC2)cc1	/	?	5.86µM	?
SMILES	HCMV inh	HCV inh	Pf growth 48h	Pf growth 96h
CCOc1ccc(C(=O)N2CCN(Cc3ccccc3)CC2)cc1	.	.	.	?
CCOC(=O)[C@]12Cc3c(cc(OC)c(OC)c3OC)[C@H]1N(Cc1ccccc1)C(=O)c1cc(F)c(F)cc12	-61	/	/	/
COc1ccc(-c2nnc(Nc3nc4c(OC)cccc4s3)o2)cc1	.	?	/	.
CN(C)S(=O)(=O)c1ccc2c(c1)c(=O)c(C(=O)N1CCN(c3cccc(Cl)c3)CC1)cn2C	.	/	/	/
CCCC(=O)NC(c1ccc(OC)cc1)c1c(O)ccc2ccccc12 (centres undefined)	.	?	12µM	.
Cc1ccc(CNC(=O)C2CCCN(c3nn4cc(-c5ccc(C)cc5)nc4s3)C2)cc1 (centres undefined)	.	/	/	/
Cc1ccc(CNC(=O)NCc2noc3ccc(C)cc23)cc1	.	/	/	/
O=C1c2cccc3cccc(c23)C(=O)N1CC1CCN(CC(O)COCc2ccc3c(c2)OCO3)CC1 (centres undefined)	.	10µM	9.3µM	?
COC1=C(Nc2ccc(O)cc2)C(=O)c2ccccc2C1=O	.	?	?	12µM
COc1ccc(-c2cn3nc(N4CCCC(C(=O)Nc5cccc(OC)c5)C4)sc3n2)cc1 (centres undefined)	.	/	/	/
CCOc1ccc(C(=O)Oc2c(Sc3ccccc3)c(C)nn2C(C)(C)C)cc1OCC	.	/	/	/
CCOc1ccc(NC(=O)C(Cc2ccccc2)N2C(=O)c3cccc4cccc(c34)C2=O)cc1 (centres undefined)	-99	?	?	?
C=CCn1cc(CN2CCC(C(=O)Nc3cccc(-c4cccc(F)c4)c3)CC2)c(C)n1	.	?	15µM	?
COc1ccc2c3c(c(=O)oc2c1)C1O[C@](CCCCN2C(=O)c4ccccc4C2=O)(Cc2cc(OC)c(OC)cc21)O3	/	/	1.51µM	.[5.75 µM]
C/C(=N\NC(=O)CNC(=O)C(c1ccccc1)c1ccccc1)c1ccccc1	.	.	.	.
Cc1cccc(C2c3[nH]c4ccccc4c3CCN2C(=O)c2cc(CC(C)C)nc(C)n2)n1 (centres undefined)	.	.	12µM	?
Clc1ccc(-c2c[n+](Cc3ccc(Cl)cc3Cl)c3n2CCCCC3)cc1	-102	.	1.7µM	0.17µM
Cc1cc(C)c(Cn2c3ccccc3c3cnn(CC(=O)NCCc4ccccc4)c(=O)c32)c(C)c1	.	/	/	/
Cc1nnc(NC(=O)c2cccc(S(=O)(=O)N3CCc4ccccc43)c2)s1	.	.	.	/
CCCCn1c(=O)[nH]c(=O)c2c1nc(-c1ccc(C(F)(F)F)cc1)n2C	.	.	.	.
CS(=O)(=O)CC[C@@H](C(=O)NCCc1ccccc1)N1Cc2ccccc2C1=O	.	/	/	/
CC1(C)[C@H]2CC[C@]1(C)[C@@H](OC(=O)C[N+]1(C)CCOCC1)C2	.	.	.	.
O=C(CCN1C(=O)C2CC=C(Cl)CC2C1=O)NCc1ccccc1 (centres undefined)	.	.	.	.
Cc1ccc(C(=O)Nc2c(-c3ccccc3)nc3ccccn23)cc1	.	/	/	/
COc1ccc(COC(=O)C2=C(C)NC(=O)NC2c2ccc(OC)cc2)cc1 (centres undefined)	-64	?	.	.
CC(C)(COP(=O)(O)OP(=O)(O)OC[C@H]1O[C@@H](n2cnc3c(N)ncnc32)[C@H](O)[C@@H]1OP(=O)(O)O)C(O)C(=O)NCCC(=O)NCCS (some centres undefined)	/	/	.	.
CCS(=O)(=O)N1CC2(CN(C(=O)Cc3ccccn3)[C@@H](CO)c3[nH]c4cc(OC)ccc4c32)C1	.	/	/	/
